Bioassay records as filed in PubChem BioAssay.
CCHFV vOTU inh = CCHFV vOTU protease inhibitors, primary screen, biochemical, Pep-AMC substrate, fluorescence; Crimean-Congo hemorrhagic fever virus L polyprotein viral ovarian tumor (vOTU) protease …; inhibition, % at 11.5 µM; 370,000 compounds, 0.55% hits; in the data active = inhibition above about 30%; also: 0% = vehicle wells with enzyme and 100% = no enzyme wells
Sa RN4220 lethal = growth inhibition of S. aureus RN4220, primary screen, OD600 | 16 h | inhibition, % (test concentration not listed) | 330,000 compounds, 0.33% hits; in the data active = inhibition above about 85%;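 also: plate controls were untreated cells for no effect and reference antibiotic for full effect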
RecA splice inh = Mtb RecA intein splicing inhibitors, primary screen, biochemical, fluorescence, HTS; inhibition, % (concentration not given with the values); AID 2221, 2009; 290,000 compounds, 0.75% hits; cell-free RecA intein splicing; Protein RecA (Mycobacterium tuberculosis (strain ATCC 25618 / H37Rv)), P9WHJ3; in the data active = inhibition above about 30%;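 also: 0% = vehicle wells and 100% = reference inhibitor control wells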
Target sequence (P9WHJ3 whole entry, looked up, canonical isoform): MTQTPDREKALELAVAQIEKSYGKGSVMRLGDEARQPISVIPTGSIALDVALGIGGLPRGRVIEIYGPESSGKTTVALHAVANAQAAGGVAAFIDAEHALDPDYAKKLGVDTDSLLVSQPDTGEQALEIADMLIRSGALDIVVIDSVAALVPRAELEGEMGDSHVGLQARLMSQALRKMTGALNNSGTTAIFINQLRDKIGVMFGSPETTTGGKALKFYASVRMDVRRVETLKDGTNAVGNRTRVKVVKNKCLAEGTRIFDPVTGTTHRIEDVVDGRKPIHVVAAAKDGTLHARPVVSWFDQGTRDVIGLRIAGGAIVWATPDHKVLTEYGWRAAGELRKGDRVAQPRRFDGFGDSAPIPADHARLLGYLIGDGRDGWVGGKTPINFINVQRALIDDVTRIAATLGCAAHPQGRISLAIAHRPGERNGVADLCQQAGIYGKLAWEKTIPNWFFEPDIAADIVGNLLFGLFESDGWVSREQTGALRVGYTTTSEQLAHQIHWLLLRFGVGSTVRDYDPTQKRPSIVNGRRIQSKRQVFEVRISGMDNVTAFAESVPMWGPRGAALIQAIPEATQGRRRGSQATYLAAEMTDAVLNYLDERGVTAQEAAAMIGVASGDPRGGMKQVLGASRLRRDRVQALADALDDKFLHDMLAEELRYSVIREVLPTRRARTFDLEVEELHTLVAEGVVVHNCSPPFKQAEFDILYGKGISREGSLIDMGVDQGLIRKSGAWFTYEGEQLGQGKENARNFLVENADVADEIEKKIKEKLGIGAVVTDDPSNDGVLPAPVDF
BJeLR viability = MLPCN primary cell-based screen for lethality selective to Ras in HRASV12 cells; BJeLR (HRASV12) viability, CellTiter-Glo ATP luminescence, 48 h; inhibition, % (concentration not given with the values); 300,000 compounds, 0.17% hits; in the data active = inhibition above about 50%
Mtb hypoxia rep = PubChem AID 1159583 | 300,000 compounds, 0.1% hits | M. tuberculosis hypoxia-regulated fluorescent reporter, fluorescence | fluorescence inhibition, % (concentration not given with the values); in the data active = fluorescence inhibition mostly above about 23%, no sharp cut-off; inactive = mostly below about 17%
ugtP null kill = growth inhibition of ugtP-null S. aureus, primary screen, RN4220 ugtP deletion, OD600; 330,000 compounds, 0.54% hits; growth inhibition, % (test concentration not listed); 16 h; in the data active = growth inhibition above about 68%;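 also: plate controls were untreated wells for no effect and antibiotic for full effect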
An asterisk follows results filed as active; . = no result given. The list is not random: actives were taken first. Their share in the collection is about 1.6%.

SMILES	CCHFV vOTU inh	Sa RN4220 lethal	RecA splice inh	BJeLR viability	Mtb hypoxia rep	ugtP null kill
FC(F)(F)c1cccc(NC(=S)NCC2COc3ccccc3O2)c1 (configuration not stated)	8.4	54.3	6.4	11.8	-9.4	83.3*
CCCc1nc2c(ccc3ccccc32)cc1CC	-14.8	-0.7	6.3	-0.1	4.1	83.1*
CC1c2cccc(O)c2C(O)=C2C(=O)[C@]3(O)C(O)=C(C(N)=O)C(=O)C(N(C)C)C3C(O)C21 (some centres not stated)	.	100.2*	.	.	.	99.4*
C[C@H]1CC[C@@]2(C)[C@@H](CC[C@@H]3[C@@H]2CC[C@]2(C)[C@@H](O)CC[C@@H]32)C1	-7.4	93.7*	14.6	-5.1	17.5	99.2*
O=C(N/N=C/c1c(O)n(Cc2ccc(F)cc2)c(=O)[nH]c1=O)c1ccccc1O	14.5	-1.0	31.6*	-0.4	4.8	4.2
O=C(CCl)Nc1cc(S(=O)(=O)N2CCCCCC2)ccc1Cl	-12.3	8.7	66.7*	4.5	15.9	3.6
CCn1c(COc2cccc3ccccc23)nnc1SCC(=O)OC1CCCCC1	-14.4	99.1*	2.3	-15.3	12.9	99.1*
CN(C)C=C(C(=O)c1ccc(F)cc1)S(=O)(=O)c1ccc(F)cc1	.	5.2	.	.	-2.0	-0.2
Cc1c(CCC(=O)O)c(=O)oc2cc3occ(-c4ccc(Cl)cc4)c3cc12	17.6	29.0	-0.8	3.8	14.5	30.1
CCOC(=O)c1cc(CC)sc1NC(=O)C1CC1	-4.6	14.1	-1.2	13.6	14.5	-4.3
C[C@@]12C(=O)NCC(=O)N1C1c3cc(Br)ccc3OCC1C2c1ccccc1 (some centres not stated)	.	7.4	.	.	7.0	1.0
Oc1c(C(c2ccccc2)N2CCOCC2)ccc2ccccc12 (configuration not stated)	11.8	24.6	.	.	14.6	87.1*
Cc1ccccc1NC(=S)N=Nc1c(O)n(C)c2ccc(S(=O)(=O)N3CCOCC3)cc12	-6.3	2.1	40.8*	-2.9	5.9	-10.2
O=C(Nc1cccc(-c2csc(Nc3ccc(Cl)cc3)n2)c1)c1cccc(C(F)(F)F)c1	14.1	88.9*	2.0	5.9	-8.3	76.1
COc1ccc(S(=O)(=O)N(C)CC2Oc3ccc(NC(=O)Nc4ccc5c(c4)OCO5)cc3CC(=O)N(C(C)CO)CC2C)cc1 (configuration not stated)	.	1.7	.	.	8.3	-2.6
COc1cc(OC)c(NC2=CC(=O)C(=O)c3ccccc32)cc1Cl	16.1	.	-1.2	24.2	.	.
CCOC(=O)c1sc2nccc(N(C)C)c2c1N=CN(C)C	-2.7	-4.5	-9.0	-3.5	.	-10.7
NC(N)=NN=Cc1ccc(OCc2ccc(Cl)cc2)cc1	.	100.3*	.	.	14.0	100.0*
Cc1ccc2[nH]c(C)c(C=NNc3nc4ccccc4s3)c2c1	.	99.9*	.	.	3.2	99.0*
COC(=O)C1=C(c2ccc(OC)c(OC)c2)CC2CCC1N2C(=O)NC1CC1 (configuration not stated)	.	-0.9	.	.	-4.0	-7.1
O=C(NC1CCCCC1)C(C1CC1)N1CCc2ccccc2C1 (configuration not stated)	-2.8	.	.	.	.	.
Cc1cc(C)cc(C(=O)NC(=S)Nc2ccc3c(c2)OCCO3)c1	-12.9	5.8	1.5	11.5	-1.6	92.7*
C[C@H]1c2cccc(O)c2C(O)=C2C(=O)[C@]3(O)C(O)=C(C(N)=O)C(=O)[C@@H](N(C)C)[C@@H]3[C@@H](O)[C@@H]21	.	.	1.3	5.2	.	.
COc1ccc(NC(=O)c2cc(-c3cc(C)cc(C)c3O)n[nH]2)cc1Cl	5.4	49.8	-1.6	0.3	12.5	89.5*
CN1CCN(C(=O)c2ccc(CS(=O)Cc3ccc(Cl)cc3)o2)CC1 (configuration not stated)	8.9	1.6	3.2	4.6	4.8	10.0
SMILES	CCHFV vOTU inh	Sa RN4220 lethal	RecA splice inh	BJeLR viability	Mtb hypoxia rep	ugtP null kill
C=CC1=C(C(=O)O)N2C(=O)C(NC(=O)C(=NOCC(=O)O)c3csc(N)n3)C2SC1 (configuration not stated)	.	93.0*	.	.	19.3	98.5*
O=[N+]([O-])c1ccc(NC(=S)NCCc2ccccc2)cc1	15.8	9.4	8.5	-6.1	2.3	-31.3
Cc1ccc(S(=O)(=O)N2C(c3ccc(Cl)c(Cl)c3)CC=C(C(=O)O)C2c2ccccc2)cc1 (configuration not stated)	.	28.1	.	.	7.2	90.3*
O=S1(=O)C=C(Sc2nc3cc(Cl)ccc3o2)c2ccccc21	.	42.4	5.3	30.4	.	90.6*
NC(N)=NN=Cc1ccc(OCc2ccc(Cl)cc2Cl)cc1	.	100.5*	.	.	20.8	100.6*
CCCNC(=O)OCC1OC(CCON=CCC2C=CC(OC(C)=O)C(COC(C)=O)O2)C=CC1Oc1ccc(OC)cc1 (configuration not stated)	.	6.2	.	.	-1.1	2.7
CCOC(=O)c1c(NC(=O)CSc2nnc(Cc3ccccc3)o2)sc(C)c1C	14.9	19.3	1.8	-0.9	15.3	97.8*
O=C(Nc1ccc2oc(-c3ccncc3)nc2c1)c1ccccc1	-15.5	2.3	-1.0	-5.4	-1.4	10.6
C#CCOc1ccc(C2C3=C(COC3=O)Nc3cc4c(cc32)OCO4)cc1OC (configuration not stated)	-21.8	1.4	-1.4	61.4*	-1.7	7.5
CN(C(=O)CSc1nc2sc3c(c2c(=O)n1C)CCC3)C1CCS(=O)(=O)C1 (configuration not stated)	-3.3	2.9	.	.	-0.1	7.9
CN1/C(=C\C(=O)Nc2ccc(Cl)cc2)C(C)(C)c2ccccc21	0.7	94.0*	21.2	1.1	-2.4	96.9*
O=c1c2ccccc2nc2n1CCS2(=O)=O	-3.2	.	39.2*	16.9	.	.
COc1ccccc1C1c2ccc3ccccc3c2Oc2ncn(CCN(C)C)c(=N)c21 (configuration not stated)	6.8	-3.5	5.1	12.9	17.5	-9.6
Cn1c(SCC(=O)NCc2ccc(F)cc2)ncc(C(=O)Nc2ccccc2)c1=O	-10.0	-1.3	5.7	7.3	-10.5	-3.1
COCCCN=C1NN=C(c2cc(C)n(Cc3ccco3)c2C)CS1	10.1	2.0	3.1	60.5*	-8.7	-3.3
CC(=O)N1C(C)C=C[C@]1(Cc1ccccc1)C(=O)O (some centres not stated)	.	2.5	.	.	7.2	-0.3
CC1=NNC(=O)C1CC(=O)N/N=C/C(C)=C/c1ccccc1 (configuration not stated)	-0.3	.	6.2	-6.2	.	.
COC(=O)Nc1nn(-c2ccc(OC)cc2)c(=O)c(C#N)c1C	-0.1	4.8	39.6*	18.5	2.1	12.5
